Marburg entry inh: Marburg virus entry inhibition; Marburg virus pseudotyped entry inhibition, cell reporter; Potency, µM (series often up to 37.8 µM), inactives show at the highest dose activity change, negative = inhibition, actives largely listed as inhibitors; 300,000 compounds, 1.8% hits; AID 540276; calls by dose curve; tested in HEK293 cells
HCV inhibitor: HCV inhibition | Huh7.5.1 HCVcc-Cre infection, luciferase reporter, 44 h | 340,000 compounds, 3.4% hits | Potency, µM (titrated, usually from 41.8 µM), inactives show at the highest dose activity change, negative = inhibition, most hits filed as inhibitors | AID 651820
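Luciferase read-out (15 sec integration) after a 15 min room-temperature substrate step quantifies HCVcc-Cre infection. Cells, 1,000 per well, had compound added 4 h post-plating, then virus at ~0.5 moi, and were cultured 44 h.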
RE007 growth inh: less growth of the S. pombe RE007 Vpr strain | AID 651644 | Potency, µM (titrated, usually from 92.2 µM), for inactives: at the top dose activity change, negative = less growth, most hits filed as inhibitors | S. pombe RE007 Vpr strain, BacTiter-Glo ATP luminescence, 24 h | 360,000 compounds, 0.21% hits; active = well fitted falling curve with a large enough effect; inconclusive = small, poorly fitted or top-dose-only effect; inactive = no such curve, though single readings can be large or run the other way; also: nearly all actives have a fitted effect of over 50% in size
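Fission yeast strain RE007, carrying one chromosomally integrated HIV-1 vpr copy, was seeded at OD 0.01 in PMG+AL medium with 23 nL pinned compound. After 24 h at 30 °C and 99% humidity, viability was read by BacTiter-Glo luminescence.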
LASV entry inh: Lassa virus entry inhibition | AID 540256 | Potency, µM (top dose mostly 37.9 µM), inactives show at the highest dose activity change, negative = inhibition, actives largely listed as inhibitors | Lassa virus pseudotype entry inhibition, cell reporter | 300,000 compounds, 1.2% hits; calls by dose curve; tested in HEK293 cells; also: nearly all actives have a fitted effect of over 50% in size
Sm TGR block: inhibitors of Schistosoma mansoni thioredoxin glutathione reductase. Potency, µM (series often up to 114 µM), without a hit: at the top dose activity change, negative = inhibition, hits mostly inhibitors. 360,000 compounds, 3% hits. purified TGR, DTNB reduction, TNB absorbance 405 nm. Q962Y6; also: nearly all actives have a fitted effect of over 60% in size
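First, TGR (20 nM dispensed) and NADPH were mixed with compound. Second, a 15 min room-temperature incubation followed. Third, further NADPH and then DTNB were added to start the reaction. Finally, TNB absorbance was monitored kinetically.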
FMDV inh: foot and mouth disease virus antiviral activity. FMDV antiviral cell-based qHTS. Potency, µM (titrated, usually from 57.9 µM), for the others: top-dose activity change, negative = inhibition, usual class: inhibitors. 410,000 compounds, 1.2% hits. AID 1159524; calls by dose curve; tested in HEK293T cells; also: read-out not given here; nearly all actives have a fitted effect of over 45% in size
* = called active by the depositor; ? = inconclusive; / = no result shown; [ ] = another dose, or the depositor's remark. This is a sample that favours compounds with a hit; in the whole collection about 7.2% have one here. Unless noted, calls follow the shape of the dose curve; as a rule, active = well fitted curve in the direction sought with a large enough effect; inconclusive = small, poorly fitted or top-dose-only effect, or another doubt; inactive = no such curve, though single readings can be large; an effect the other way counts as inactive or inconclusive. % is scaled to controls: 0 for no effect and ±100 for the full control effect; potency is read from the fitted curve at half-maximal effect.

SMILES	Marburg entry inh	HCV inhibitor	RE007 growth inh	LASV entry inh	Sm TGR block	FMDV inh
COc1ccc(CN2C[C@H](Sc3nc4ccccc4[nH]3)C[C@H]2C(=O)N(C)C)c2ccccc12	/	/	/	/	/	1%
O=C(c1ccc(-c2cc3ccccc3oc2=O)cc1)N1CCN(c2ccc(Cl)cc2[N+](=O)[O-])CC1	3%	10µM*	-3%	-4%	-6%	0%
NC(=O)c1ccccc1N/C=C/C(=O)c1ccc(Cl)cc1Cl	5.6µM*	-3%	-19%	?	1%	-77%
C=C(C(=O)c1ccccc1)C(C)C(=C)C(=O)c1ccccc1	7.9µM*	14µM*	20%	18µM*	-8%	?
OC(COc1ccc(CNCCc2ccc(C(F)(F)F)cc2)cc1)CN1CCCCC1 (configuration not stated)	?	5µM*	-22%	?	0%	-22%
N#CC1(c2ccc(NC(=O)c3ccccc3)cc2)CCCC1	/	/	/	/	2%	/
CCOc1ccc(NS(=O)(=O)c2ccc3[nH]cc(C(=O)N(C)C4CCCCC4)c(=O)c3c2)cc1	/	/	/	-5%[46.1 µM]	2%	1%
O=C(c1ccc2c(c1)OCO2)C1CCCN(Cc2ccc(OC(F)F)cc2)C1 (configuration not stated)	/	13µM*	-24%	/	4%	?
CN(C(=O)CSc1nc2ccc(NC(=O)c3cccc(F)c3)cc2s1)c1ccccc1	?	/	/	-26%[46.1 µM]	1%	?
CC(=O)c1ccc(NS(=O)(=O)c2cnc(N)nc2)cc1	/	/	/	1%[46.1 µM]	-27%	8%
Cc1ccc(Nc2ccc([N+](=O)[O-])nc2[N+](=O)[O-])cc1	-4%	?	0%	-22%	45µM*	-18%
COc1ccc(-n2nnc3c(SC(C(C)=O)C(=O)N(C)C)ncnc32)cc1 (configuration not stated)	/	7%	-6%	/	-28%	32µM*
Cc1cc(=O)n(Cc2ccc(F)cc2Cl)c2c1c(C)nn2C	/	/	/	0%[46.1 µM]	-2%	-24%
O=C1NC2C(=CC(O)C(O)C2O)c2cc3c(c(O)c21)OCO3 (configuration not stated)	?	0.25µM*	-29%	?	/	-10%
Cc1ccc(C(=O)NCC(c2cccs2)S(=O)(=O)c2ccccc2)cc1C (configuration not stated)	/	/	/	-12%[46.1 µM]	-11%	-30%
O=C(C1CCCN(S(=O)(=O)c2cccc3nsnc23)C1)N1CCN(c2cccc(Cl)c2)CC1 (configuration not stated)	?	/	/	?	0%	11µM*
CCc1ccc(OCC(=O)N(Cc2ccc(C)o2)C2CCS(=O)(=O)C2)cc1 (configuration not stated)	15%[46.1 µM]	/	/	-4%[46.1 µM]	-21%	-13%
Oc1ccc(C(O)CNCCCCCCNCC(O)c2ccc(O)c(O)c2)cc1O (configuration not stated)	?	/	/	-5%	/	/
CS(=O)(=O)c1nc(S(=O)(=O)c2ccc(Cl)cc2)c(N2CCC(C(N)=O)CC2)s1	/	16%	-4%	/	11µM*	-1%
Cc1ccc(Nc2nc(N)c([N+](=O)[O-])c(N3CCCC(C)C3)n2)cc1C (configuration not stated)	2.2µM*	34%	8%	-6%	-20%	?
CCOCCCn1c(SCC(=O)Nc2ccc(C)cc2)nc2ccccc2c1=O	/	/	/	-2%[46.1 µM]	-1%	-7%
COc1ccc(C(=O)NCC(c2cccnc2)N2CCN(c3ccc(F)cc3)CC2)cc1 (configuration not stated)	/	/	/	-15%[46.1 µM]	-1%	-25%
CC[C@H]1CN2CCc3cc(OC)c(OC)cc3[C@H]2C[C@@H]1C[C@@H]1NCCc2cc(OC)c(OC)cc21	0.22µM*	/	/	/	/	/
CC1c2ccccc2SC(CCCN(C)C)c2ccccc21 (configuration not stated)	5.2µM*	?	-3%	?	0%	?
Cc1c(Cl)sn(-c2ccc(Cl)cc2)c1=O	?	2.5µM*	1µM*	9.2µM*	3.5µM*	?
SMILES	Marburg entry inh	HCV inhibitor	RE007 growth inh	LASV entry inh	Sm TGR block	FMDV inh
O=C(OC[C@H]1O[C@@H](OC(=O)c2cc(O)c(O)c(OC(=O)c3cc(O)c(O)c(O)c3)c2)[C@H](OC(=O)c2cc(O)c(O)c(OC(=O)c3cc(O)c(O)c(O)c3)c2)[C@@H](OC(=O)c2cc(O)c(O)c(OC(=O)c3cc(O)c(O)c(O)c3)c2)[C@@H]1OC(=O)c1cc(O)c(O)c(OC(=O)c2cc(O)c(O)c(O)c2)c1)c1cc(O)c(O)c(OC(=O)c2cc(O)c(O)c(O)c2)c1	/	11µM*	/	/	45µM*	-12%
O=C(c1ccccc1)c1ccc(OCC(O)CN2CCN(Cc3ccccc3)CC2)cc1 (configuration not stated)	15µM*	?	-3%	?	2%	-26%
O=C(COC(=O)c1cncc(Br)c1)NCc1ccc(F)cc1	-6%[46.1 µM]	-15%	-3%	?	-1%	-6%
CCOC(=O)[C@]12Cc3cc(C)ccc3[C@H]1N(C)C(=O)c1cc(OC)ccc12	/	/	-23%	/	/	40µM*
COc1ccccc1N1CCN(C(=O)c2ccc3[nH]c(C)c(C)c3c2)CC1	/	-26%	14%	/	3%	-18%
COCCCN(Cc1ccco1)C(=O)c1cc2c(s1)-c1ccccc1OC2	16%[46.1 µM]	/	/	/	-2%	20%
CCC1(c2ccc(F)cc2)NC(=O)N(CC(=O)Nc2cccc(S(=O)(=O)N3CCCCC3)c2)C1=O (configuration not stated)	?	10µM*	-1%	-10%	8%	-24%
Cc1nc2ccn(Cc3ccco3)c(=O)c2cc1C(=O)N1CCN(c2ccc(F)cc2)CC1	/	/	/	-14%[46.1 µM]	-34%	-23%
Cc1cccc(CN2C(=O)N(c3ccc(C(C)C)cc3)S(=O)(=O)c3ccccc32)c1	/	/	/	?	11%	-5%
NC(=O)/C(=C\c1ccco1)NC(=O)c1ccc(Br)o1	1%[46.1 µM]	9%	12%	16%[46.1 µM]	/	20%
O=C(O)CCc1ccc(-c2ccc(Cl)cc2)n1CC(=O)Nc1ccccc1	/	11%	2%	/	?	-2%
Cc1[nH]c2ccccc2c1C(C#N)(C#N)C1C(=O)c2ccccc2C1=O	/	1%	-19%	/	45µM*	-18%
CCCSc1nnc2n(-c3cccc(C)c3)c(=O)c3c4c(sc3n12)CCCC4	25%[46.1 µM]	/	/	-2%[46.1 µM]	2%	-18%
COc1cccc(-n2nnnc2SCC(=O)NCc2ccco2)c1	-3%[46.1 µM]	-22%	3%	-2%	50µM*	0%
CC(C)(CO)N1CCN(C(=S)Nc2ccccc2)CC1	/	7%	/	/	2%	22µM*
O=C(c1ccc(CS(=O)c2ccccc2Cl)o1)N1CCN(c2ccccc2F)CC1 (configuration not stated)	/	/	/	-13%[46.1 µM]	0%	-23%

Assay outcomes: PubChem, National Center for Advancing Translational Sciences (NCATS)
